# Assay results published in PubChem BioAssay (EPA / NIEHS).
# Calls of active or inactive are those of the source. Rule for the calls: active = hit-call score of the fitted dose curve at least 0.9, where 1 is the maximum; inactive = score below 0.9.
# What was measured:
# [1] = read-out: Human Leukocyte Antigen - DR isotype (HLADR), HLA-DRA (gene 3122); test: BSK_BE3C_HLADR: BioMAP Diversity Plus: BE3C Assay for Human Leukocyte Antigen - DR isotype (HLADR) Biomarker Activity (AID 2283032); details: primary human bronchial epithelial cells; actives raise or lower the signal
# Method in brief: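 BioMAP BE3C format: human bronchial epithelium, 24 h compound treatment, ELISA detection of HLA-DR, with bidirectional analysis relative to DMSO.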
# [2] = read-out: Vascular cell adhesion molecule 1 (VCAM1), VCAM1 (gene 7412); test: BSK_4H_VCAM1: BioMAP Diversity Plus: 4H Assay for Vascular cell adhesion molecule 1 (VCAM1) Biomarker Activity (AID 2283033); details: primary human endothelial cells (HUVEC); actives raise or lower the signal;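 for outcome: cell-surface VCAM-1 protein measured by ELISA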
# Method in brief: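 In this human endothelial (HUVEC) system, biomarker ELISA was run 24 h after compound addition, and total protein in parallel wells was assessed by SRB at 560 nm; DMSO served as negative control.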
# [3] = read-out: Interferon-gamma inducible Protein 10 (IP10), CXCL10 (gene 3627); test: BSK_BE3C_IP10: BioMAP Diversity Plus: BE3C Assay for Interferon-gamma inducible Protein 10 (IP10) Biomarker Activity (AID 2283034); details: primary human bronchial epithelial cells; actives raise or lower the signal
# Method in brief: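 BE3C cells (human bronchial epithelial, primary); 24 h exposure; ELISA for IP-10; DMSO-referenced bidirectional fit.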
# [4] = read-out: Monokine induced gamma interferon (MIG), CXCL9 (gene 4283); test: BSK_BE3C_MIG: BioMAP Diversity Plus: BE3C Assay for Monokine induced gamma interferon (MIG) Biomarker Activity (AID 2283035); details: primary human bronchial epithelial cells; actives raise or lower the signal;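 for outcome: MIG protein measured by ELISA in BE3C cultures after 24 h of dosing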
# Method in brief: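 hu bronchial epithelial 1° cells, 24 h cpd; MIG by ELISA; bidirectional fit, DMSO = baseline.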
# [5] = read-out: Transforming growth factor beta 1 (TGFb1), TGFB1 (gene 7040); test: BSK_BE3C_TGFb1: BioMAP Diversity Plus: BE3C Assay for Transforming growth factor beta 1 (TGFb1) Biomarker Activity (AID 2283036;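 for outcome: TGF-b1 protein level measured by ELISA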); details: primary human bronchial epithelial cells; actives raise or lower the signal
# Method in brief: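 TGF-b1 measured via ELISA, 24 h after chemical dosing of human bronchial epithelial cells (BE3C). Overt cytotoxicity assessed in parallel by SRB (0.1%, TCA-fixed, 560 nm); analysis bidirectional relative to DMSO.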
# [6] = read-out: Plasminogen activator inhibitor-1 (PAI1), SERPINE1 (gene 5054); test: BSK_BE3C_PAI1: BioMAP Diversity Plus: BE3C Assay for Plasminogen activator inhibitor-1 (PAI1) Biomarker Activity (AID 2283037); details: primary human bronchial epithelial cells; actives raise or lower the signal
# Method in brief: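 In this multiplexed primary-cell system, bronchial epithelial cells receive test chemical and are sampled at 24 h. PAI-1 is read by ELISA, with DMSO serving as negative control for bidirectional fitting.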
# [7] = read-out: urokinase plasminogen activator (uPA), PLAU (gene 5328); test: BSK_BE3C_uPA: BioMAP Diversity Plus: BE3C Assay for urokinase plasminogen activator (uPA) Biomarker Activity (AID 2283038); details: primary human bronchial epithelial cells; actives raise or lower the signal;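 for outcome: uPA protein level quantified by ELISA in cell cultures; uPA read one day after compound addition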
# Method in brief: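 Human primary bronchial epithelial cells were exposed to chemical for 24 h, then uPA levels were measured by ELISA. Responses were fitted bidirectionally against DMSO as negative control and baseline. Parallel SRB staining of total protein gauged overt cytotoxicity.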
# [8] = read-out: Urokinase-type plasminogen activator receptor (uPAR), PLAUR (gene 5329); test: BSK_BE3C_uPAR: BioMAP Diversity Plus: BE3C Assay for Urokinase-type plasminogen activator receptor (uPAR) Biomarker Activity (AID 2283039); details: primary human bronchial epithelial cells; actives raise or lower the signal;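 for outcome: cells exposed to compound for one day before measurement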
# Method in brief: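 Chemically treated human bronchial epithelial cells (lung primary) are assayed for uPAR by ELISA after 24 h, with data fitted in both directions using DMSO as negative control.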
# [9] = read-out: Interleukin-6 (IL6), IL6 (gene 3569); test: BSK_CASM3C_IL6: BioMAP Diversity Plus: CASM3C Assay for Interleukin-6 (IL6) Biomarker Activity for (AID 2283040); details: primary human coronary artery smooth muscle cells; actives raise or lower the signal
# [10] = read-out: Tissue plasminogen activator (tPA), PLAT (gene 5327); test: BSK_BE3C_tPA: BioMAP Diversity Plus: BE3C Assay for Tissue plasminogen activator (tPA) Biomarker Activity (AID 2283041); details: primary human bronchial epithelial cells; actives raise or lower the signal;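 for outcome: tPA level quantified by ELISA one day after compound addition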
# Method in brief: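 Using human lung primary bronchial epithelial cells, tPA was measured by ELISA 24 h after dosing; data fitted relative to DMSO.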
# [11] = read-out: Interleukin-8 (IL8), CXCL8 (gene 3576); test: BSK_CASM3C_IL8: BioMAP Diversity Plus: CASM3C Assay for Interleukin-8 (IL8) Biomarker Activity (AID 2283042); details: primary human coronary artery smooth muscle cells; actives raise or lower the signal;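 note: IL-8 protein level quantified by ELISA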
# [12] = read-out: Human Leukocyte Antigen - DR isotype (HLADR), HLA-DRA (gene 3122); test: BSK_CASM3C_HLADR: BioMAP Diversity Plus: CASM3C Assay for Human Leukocyte Antigen - DR isotype (HLADR) Biomarker Activity (AID 2283043); details: primary human coronary artery smooth muscle cells; actives raise or lower the signal;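 note: cell-surface HLA-DR protein level quantified by ELISA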
# [13] = read-out: Macrophage colony-stimulating factor (MCSF), CSF1 (gene 1435); test: BSK_CASM3C_MCSF: BioMAP Diversity Plus: CASM3C Assay for Macrophage colony-stimulating factor (MCSF) Biomarker Activity (AID 2283044); details: primary human coronary artery smooth muscle cells; actives raise or lower the signal;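 note: M-CSF protein amount quantified by ELISA after 24 h exposure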
# [14] = read-out: Low-density lipoprotein receptor (LDLR), LDLR (gene 3949); test: BSK_CASM3C_LDLR: BioMAP Diversity Plus: CASM3C Assay for Low-density lipoprotein receptor (LDLR) Biomarker Activity (AID 2283045); details: primary human coronary artery smooth muscle cells; actives raise or lower the signal;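 note: LDLR protein level on the cell surface quantified by ELISA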
# [15] = read-out: Monocyte Chemoattractant Protein-1 (MCP1), CCL2 (gene 6347); test: BSK_CASM3C_MCP1: BioMAP Diversity Plus: CASM3C Assay for Monocyte Chemoattractant Protein-1 (MCP1) Biomarker Activity (AID 2283046); details: primary human coronary artery smooth muscle cells; actives raise or lower the signal;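 note: MCP-1 level quantified by ELISA 24 h after dosing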
# [16] = BSK_CASM3C_Proliferation: Cell Proliferation Assessment in the BioMAP Diversity Plus: CASM3C Assay (AID 2283047); details: primary human coronary artery smooth muscle cells;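 note: sulforhodamine B total protein stain as relative cell number at 560 nm; sub-confluent cells exposed 48 h before staining; fitted both ways against DMSO so gain or loss of cell number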
# [17] = read-out: Monokine induced gamma interferon (MIG), CXCL9 (gene 4283); test: BSK_CASM3C_MIG: BioMAP Diversity Plus: CASM3C Assay for Monokine induced gamma interferon (MIG) Biomarker Activity (AID 2283048); details: primary human coronary artery smooth muscle cells; actives raise or lower the signal
# [18] = read-out: serum amyloid A (SAA), SAA1 (gene 6288); test: BSK_CASM3C_SAA: BioMAP Diversity Plus: CASM3C Assay for serum amyloid A (SAA) Biomarker Activity (AID 2283049); details: primary human coronary artery smooth muscle cells; actives raise or lower the signal;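 note: SAA protein level quantified by ELISA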
# [19] = BSK_CASM3C_SRB: Viability Assessment in the BioMAP Diversity Plus: CASM3C Assay (AID 2283050); details: primary human coronary artery smooth muscle cells;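 note: total protein by SRB staining as cytotoxicity measure in parallel cultures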
# [20] = read-out: Vascular endothelial growth factor receptor 2 (Homo sapiens) (UniProt P35968); test: BSK_4H_VEGFRII: BioMAP Diversity Plus: 4H Assay for Vascular endothelial growth factor receptor 2 (VEGFR2) Biomarker Activity (AID 2283031); details: primary human endothelial cells (HUVEC); actives raise or lower the signal;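 for AC50: cell-surface VEGFR2 protein level quantified by ELISA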
# Method in brief: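 Primary human umbilical vein endothelial cells in the BioMAP 4H system were dosed with test chemical, and 24 h later VEGFRII was measured by ELISA. Activity was fitted bidirectionally against DMSO as negative control and baseline.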
compound,measurement,setting,value
C=C(C)C(=O)[O][Sn]([CH2]CCC)([CH2]CCC)[CH2]CCC,AC50,[1],0.148 µM (active)
same,AC50,[2],0.148 µM (active)
same,AC50,[3],0.336 µM (active)
same,AC50,[4],0.147 µM (active)
same,AC50,[5],0.146 µM (active)
same,AC50,[6],0.146 µM (active)
same,AC50,[7],0.215 µM (active)
same,AC50,[8],0.146 µM (active)
same,AC50,[9],0.148 µM (active)
same,AC50,[10],0.148 µM (active)
same,AC50,[11],0.359 µM (active)
same,AC50,[12],0.148 µM (active)
same,AC50,[13],0.326 µM (active)
same,AC50,[14],0.148 µM (active)
same,AC50,[15],0.292 µM (active)
same,AC50,[16],0.148 µM (active)
same,AC50,[17],1.03 µM (active)
same,AC50,[18],0.366 µM (active)
same,AC50,[19],0.148 µM (active)
C[C@@H]1C[C@@H]([C@H](O)CC2CC(=O)NC(=O)C2)C(=O)[C@@H](C)C1,AC50,[20],8.73 µM (active)
same,AC50,[1],4.95 µM (active)
same,AC50,[2],17.7 µM (active)
same,AC50,[3],8.61 µM (active)
same,AC50,[4],14.4 µM (active)
same,AC50,[5],2.83 µM (active)
same,AC50,[6],1.63 µM (active)
same,AC50,[7],6.45 µM (active)
same,AC50,[8],4.03 µM (active)
same,AC50,[9],1.27 µM (active)
same,AC50,[10],2.91 µM (active)
same,AC50,[11],6.03 µM (active)
same,AC50,[12],1.84 µM (active)
same,AC50,[13],4.28 µM (active)
same,AC50,[14],0.791 µM (active)
same,AC50,[15],9.46 µM (active)
same,AC50,[16],1.63 µM (active)
same,AC50,[17],1.78 µM (active)
same,outcome,[18],inactive
same,AC50,[19],8.63 µM (active)
ClCC(Cl)CCl,outcome,[20],inactive
same,outcome,[1],inactive
same,outcome,[2],inactive
same,outcome,[3],inactive
same,outcome,[4],inactive
same,outcome,[5],inactive
same,outcome,[6],inactive
same,outcome,[7],inactive
same,outcome,[8],inactive
same,outcome,[9],inactive
same,outcome,[10],inactive
same,outcome,[11],inactive
same,outcome,[12],inactive
same,outcome,[13],inactive
same,outcome,[14],inactive
same,outcome,[15],inactive
same,outcome,[16],inactive
same,outcome,[17],inactive
same,outcome,[18],inactive
same,outcome,[19],inactive
CCCCCCCCc1ccc(O)cc1,AC50,[1],33 µM (active)
same,AC50,[2],33.2 µM (active)
same,AC50,[3],31.9 µM (active)
same,AC50,[4],37.7 µM (active)
same,AC50,[5],30.5 µM (active)
same,AC50,[6],33.9 µM (active)
same,AC50,[7],32.7 µM (active)
same,AC50,[8],32.5 µM (active)
same,AC50,[9],20.1 µM (active)
same,AC50,[10],25 µM (active)
same,AC50,[11],30.1 µM (active)
same,AC50,[12],20.1 µM (active)
same,AC50,[13],31.9 µM (active)
same,AC50,[14],20.1 µM (active)
same,AC50,[15],27.8 µM (active)
same,AC50,[16],31.5 µM (active)
same,AC50,[17],31.2 µM (active)
same,AC50,[18],36.1 µM (active)
same,AC50,[19],30.9 µM (active)
NC(=O)O,outcome,[20],inactive
same,outcome,[1],inactive
same,outcome,[2],inactive
same,outcome,[3],inactive
same,outcome,[4],inactive
same,outcome,[5],inactive
same,outcome,[6],inactive
same,outcome,[7],inactive
same,outcome,[8],inactive
same,outcome,[9],inactive
same,outcome,[10],inactive
same,outcome,[11],inactive
same,outcome,[12],inactive
same,outcome,[13],inactive
same,outcome,[14],inactive
same,outcome,[15],inactive
same,outcome,[16],inactive
same,outcome,[17],inactive
same,outcome,[18],inactive
same,outcome,[19],inactive
C(=NC1CCCCC1)=NC1CCCCC1,AC50,[1],20 µM (active)
same,AC50,[2],7.64 µM (active)
same,AC50,[3],20 µM (active)
same,AC50,[4],36.3 µM (active)
same,outcome,[5],inactive
same,outcome,[6],inactive
same,AC50,[7],31.8 µM (active)
same,AC50,[8],20 µM (active)
same,AC50,[9],36.8 µM (active)
same,outcome,[10],inactive
same,outcome,[11],inactive
same,AC50,[12],20 µM (active)
same,AC50,[13],26.1 µM (active)
same,AC50,[14],34.5 µM (active)
same,AC50,[15],32.8 µM (active)
same,AC50,[17],33.5 µM (active)
same,AC50,[18],35.7 µM (active)
same,AC50,[19],20 µM (active)
Oc1c(I)cc(I)cc1I,AC50,[20],12.5 µM (active)
same,AC50,[1],3.97 µM (active)
same,AC50,[2],20 µM (active)
same,AC50,[3],4.41 µM (active)
same,outcome,[4],inactive
same,outcome,[5],inactive
same,AC50,[6],1.83 µM (active)
same,outcome,[7],inactive
same,AC50,[8],2.31 µM (active)
same,outcome,[9],inactive
same,AC50,[10],3.34 µM (active)
same,outcome,[11],inactive
same,outcome,[12],inactive
same,outcome,[13],inactive
same,outcome,[14],inactive
same,outcome,[15],inactive
same,outcome,[16],inactive
same,outcome,[17],inactive
same,outcome,[18],inactive
same,outcome,[19],inactive
Nc1cccc2ccccc12,outcome,[1],inactive
same,outcome,[2],inactive
same,AC50,[3],20 µM (active)
same,outcome,[4],inactive
same,outcome,[5],inactive
same,outcome,[6],inactive
same,outcome,[7],inactive
same,outcome,[8],inactive
same,outcome,[9],inactive
same,outcome,[10],inactive
same,outcome,[11],inactive
same,outcome,[12],inactive
same,outcome,[13],inactive
same,AC50,[14],12.6 µM (active)
same,outcome,[15],inactive
same,outcome,[16],inactive
same,outcome,[17],inactive
same,outcome,[18],inactive
same,outcome,[19],inactive
NC(=S)Nc1ccccc1,outcome,[20],inactive
same,outcome,[1],inactive
same,outcome,[2],inactive
same,outcome,[3],inactive
same,outcome,[4],inactive
same,outcome,[5],inactive
same,outcome,[6],inactive
same,outcome,[7],inactive
same,outcome,[8],inactive
same,outcome,[9],inactive
same,outcome,[10],inactive
same,outcome,[11],inactive
same,outcome,[12],inactive
same,outcome,[13],inactive
same,outcome,[14],inactive
same,outcome,[15],inactive
same,outcome,[16],inactive
same,outcome,[17],inactive
same,outcome,[18],inactive
same,outcome,[19],inactive
